Compound activity deposited in PubChem BioAssay by National Center for Advancing Translational Sciences (NCATS).
RORg inh = qHTS for inhibitors of ROR gamma transcriptional activity. Nuclear receptor ROR-gamma (Mus musculus), P51450. Drosophila S2 Gal4-RORgamma UAS-luciferase reporter, 20 h. Potency, µM (series often up to 53.6 µM), without a hit: at the top dose activity change, negative = inhibition, usual class: inhibitors. 5.4% of 310,000 active. AID 2551, 2010; also: nearly all actives have a fitted effect of over 60% in size
Target sequence (P51450 whole entry, looked up, the tested form may be a part): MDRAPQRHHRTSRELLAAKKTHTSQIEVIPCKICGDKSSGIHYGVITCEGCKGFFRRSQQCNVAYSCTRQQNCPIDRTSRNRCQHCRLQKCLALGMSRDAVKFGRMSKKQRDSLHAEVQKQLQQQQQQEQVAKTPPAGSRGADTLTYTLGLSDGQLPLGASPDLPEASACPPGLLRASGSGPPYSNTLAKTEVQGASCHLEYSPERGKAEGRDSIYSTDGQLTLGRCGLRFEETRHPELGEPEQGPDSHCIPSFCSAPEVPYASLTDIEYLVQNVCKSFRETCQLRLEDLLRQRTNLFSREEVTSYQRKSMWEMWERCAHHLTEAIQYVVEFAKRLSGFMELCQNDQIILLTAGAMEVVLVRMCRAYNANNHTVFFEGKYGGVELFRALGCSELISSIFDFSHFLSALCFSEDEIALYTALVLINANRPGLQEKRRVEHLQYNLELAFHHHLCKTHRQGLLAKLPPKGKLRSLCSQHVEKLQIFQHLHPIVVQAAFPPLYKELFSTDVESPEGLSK
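ROR gamma transcriptional activity was tracked as Gal4-UAS luciferase output in stably transfected Drosophila Schneider cells, with compound added 1 hr before 700 uM copper sulfate induction and a 20 hr ambient-temperature incubation.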
VP16 counter = VP16 counterscreen qHTS for inhibitors of ROR gamma transcriptional activity | Drosophila S2 Gal4-VP16 UAS-luciferase, luminescence, 20 h | Potency, µM (series often up to 53.6 µM), inactives show at the top dose activity, negative = inhibition, most hits filed as inhibitors | 3.5% of 310,000 active;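 also: Gal4-VP16 expression switched on by copper sulfate through the metallothionein promoter; nearly all actives have a fitted effect of over 50% in size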
Luc counter = Counterscreen for Luciferase (Kinase-Glo TM) Inhibition; Luciferin 4-monooxygenase (Photuris pensylvanica), Q27757; Kinase-Glo luciferase, ATP luminescence, 8 min; Potency, µM (highest dose often 38.3 µM), inactives show at the highest dose activity change, negative = inhibition, actives largely listed as inhibitors; 0.28% of 200,000 active; AID 1379, 2008; also: nearly all actives have a fitted effect of over 60% in size
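Light output from Kinase-Glo luciferase with luciferin and 10 uM ATP in 50 mM imidazole pH 7.2, KCl, MgCl2, Tween 20, BSA; compound pin-delivered, 8-min ambient incubation, then luminescence read.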
* = called active by the depositor; ? = inconclusive; / = not tested or not shown; [ ] = another dose, or the depositor's remark. Only some compounds are listed: those with a hit (about 6.4% of all), similar ones and a draw of the others. Calls follow the shape of the dose curve; as a rule, active = well fitted curve in the direction sought with a large enough effect; inconclusive = small, poorly fitted or top-dose-only effect, or another doubt; inactive = no such curve, though single readings can be large; an effect the other way counts as inactive or inconclusive. % is scaled to controls: 0 for no effect and ±100 for the full control effect; potency is read from the fitted curve at half-maximal effect.

SMILES	RORg inh	VP16 counter	Luc counter
CC(OCc1ccccc1)C(NC(=O)OC(C)(C)C)C(=O)NC1COC2CC(n3cc(F)c(=O)[nH]c3=O)OC12 (stereo unspecified)	-25%	0%	/
O=C(NCc1ccccc1Cl)C1CCN(S(=O)(=O)c2ccc(N3CCCC3=O)cc2)CC1	-35%	-20%	/
COc1ccc(CNC(=O)C2CCC(CNC(=O)[C@@H]3Cc4ccccc4CN3)CC2)cc1 (stereo partly specified)	?	-10%	/
CCCCCCC(C)n1[nH]c(=O)c2c(C)cc(C)nc21 (stereo unspecified)	?	-3%	/
O=C1CCCC=C1[C@@H](O)C1CCCCC1	-8%[10 µM]	-5%[10 µM]	/
O=C(NCc1ccc(Cl)cc1)C(=O)NCC1OCCN1C(=O)c1ccc(Cl)cc1 (stereo unspecified)	44%	-8%	2%
O=C(NCC1CCCO1)c1cc(S(=O)(=O)Nc2ccc(Br)cc2)ccc1Cl (stereo unspecified)	43%	-11%	7%
CC1(C)CC(=O)N(c2cc(Cl)ccc2Cl)C(=O)C1	-2%	1%	/
CC(O)CCCCCCC/C=C/C=C/C(N)=O (stereo unspecified)	0%[10 µM]	-5%[10 µM]	/
COC(=O)c1ccc(N2CCN(CC(=O)c3ccc(-c4ccccc4)cc3)CC2)c([N+](=O)[O-])c1	31%	-14%	4%
Cc1ccc(NC(=O)c2ccc3c(c2)OCCO3)cc1C	5µM*	?	/
N#Cc1c(Cl)nsc1NC(=O)c1ccccc1	8.9µM*	4µM*	2%
C/C(=N\Nc1ccc2nncn2n1)c1ccc(Cl)s1	2%	0%	/
CC(C)O/C(=N\S(=O)(=O)c1ccc(Cl)cc1)c1ccccc1	0%	4%	-4%
O=c1c(CCc2ccccc2)nc2cnc(N3CCNCC3)nc2n1Cc1ccc(F)cc1	4.5µM*	?	-4%
O=C(Oc1c(Cl)cc(Cl)c2cccnc12)c1cccc([N+](=O)[O-])c1	0.28µM*	/	4%
O=C(Nc1nc2cc3c(cc2s1)OCCO3)C1=COCCO1	1µM*	2.2µM*	/
CC(C)n1c(=S)[nH]c2scc(-c3cccs3)c2c1=O	?	-12%	/
Cc1cccc(C)c1NC(=S)Nc1ccc(F)cc1	10µM*	?	2%
CNc1ccccc1NC(=O)C1CCCN1C(=O)OCc1ccccc1 (stereo unspecified)	1%	-3%	/
CC(C)N(Cc1ccccc1)C(=S)Nc1ccccc1F	-35%	1%	/
Cc1cc(C(=O)Nc2ccc(C#N)cc2)on1	28%	6%	/
O=C(CSc1nc(COc2ccccc2)nc2ccccc12)NC1CCCC1	-10%	-2%	-4%
CC(O)c1nc2ccccc2n1CC(=O)N1CCN(c2ccccc2)CC1 (stereo unspecified)	-3%	2%	-2%
O=C(Nc1nc2ccccc2[nH]1)c1ccc(F)cc1	2.8µM*	5.6µM*	?
SMILES	RORg inh	VP16 counter	Luc counter
C=CCN=C1NN=C(c2cc(C)n(CC=C)c2C)CS1	11µM*	?	?
O=C(O)CCC(=O)NNc1nc(-c2ccccc2)c2cc(Cl)ccc2n1	1%	-12%	/
Cc1nc([N+](=O)[O-])c(Sc2nc3ccc([N+](=O)[O-])cc3[nH]2)n1Cc1ccccc1	16µM*	?	9%
Cc1cc2c(nc1C)CCCN2CC(O)CN1CCCc2nc(C)c(C)cc21	16%[10 µM]	-1%[10 µM]	/
Cc1ccoc1C(=O)N1CCN(C(=O)c2occc2C)CC1	13%	-10%	/
CC(C)c1cccc2c([Si](C)(C)C)c3c(nc12)-c1cccc(=O)n1C3	0%	-13%	-1%
CCc1ccc(NC(=O)C2CCC(CNC(=O)[C@@H]3Cc4ccccc4CN3)CC2)cc1 (stereo partly specified)	-14%	0%	/
Oc1csc(Cc2nc(-c3ccc(-c4ccccc4)cc3)cs2)n1	?	-3%	-9%
CSc1nc2nc3c(cc2c(=O)n1-c1ccccc1C)COC(C)(C)C3	3%	1%	/
S=C(Nc1ccc(Nc2ccccc2)cc1)NN1CCOCC1	?	-12%	/
CCc1cc2c(SCC(=O)O)ncnc2s1	1%	1%	-2%
Cc1ccc(/C=N/N=C2/NC(=O)C(CC(=O)N3CCOCC3)S2)cc1 (stereo unspecified)	6%	4%	0%
CN(C)Cc1nc2c(c(=O)[nH]1)C(C)(C)Cc1ccccc1-2	?	?	5%
CCCC[C@@H](C)/C=C(C)/C=C(\C)C(=O)NC1=C[C@@](O)(/C=C/C=C/C=C/C(=O)NC2=C(O)CCC2=O)[C@@H]2O[C@@H]2C1=O	0.45µM*	1.3µM*	/
COC(=O)C1CCN(C(=O)C2CCC(=O)N(CCc3cccc(F)c3)C2)CC1 (stereo unspecified)	-5%	-8%	/
CN1C=CC(=C2C=CN(C)C=C2)C=C1	4%	-4%	/
CSC(=S)N/N=C/c1ccc(N(C)C)cc1	0.25µM*	2µM*	1%
O=C(O)c1cccc(-c2ccc(/C=N/Nc3ccc([N+](=O)[O-])cc3)o2)c1	25%	-16%	/
COc1cc(SC#N)ccc1N=Cc1c(C)[nH]n(-c2ccc(Cl)cc2)c1=O	5.6µM*	5.6µM*	-18%
CCCC[C@@H]1CCCO[C@@](C(=O)NCCOC)(C(F)(F)F)C1	-6%	-6%	/
O=C(N/N=C(\Cc1ncc[nH]1)c1ccccc1)c1ccncc1	-37%	-14%	/
FC(F)(F)c1ccc2c(c1)[nH]c(=S)n2C1CC1	1.4µM*	?	-1%
COc1cc(C(=O)NC(C)CCc2ccccc2)cc(OC)c1OC (stereo unspecified)	-10%	1%	/
O=C(Cc1ccccc1F)Nc1nc(-c2cccnc2)cs1	32%	-5%	-3%
COc1cc(/C=N/Nc2ccccn2)cc(OC)c1O	?	?	-7%
SMILES	RORg inh	VP16 counter	Luc counter
CCOC(=O)Cc1csc(N/N=C\c2ccc(N(C)C)cc2)n1	?	-3%	/
CCc1nnc(SCC(=O)Nc2ccccc2Cl)nc1CC	0%	-2%	/
CC(=O)Oc1ccc(-n2c(=O)c3ccccc3c3ccccc3c2=O)cc1	7%	-4%	0%
CN(Cc1ccccc1)C(=O)C1CCN(S(=O)(=O)c2cccc3nonc23)CC1	11%	9%	/
O=C(c1cc(-c2ccc(Cl)cc2Cl)on1)N1CCCCCC1	8.9µM*	?	/
COc1ccccc1CNS(=O)(=O)c1c(C)[nH]c(C)c1C(=O)N1CCCC1	-5%	-3%	/
O=C(NC(=S)Nc1ccc(Cc2ccncc2)cc1)c1ccc(F)cc1	4.5µM*	?	-2%
CCOCCc1c(O)nc(SCC(=O)N2CCOCC2)[nH]c1=O	-10%	3%	/
COc1ccc(C/C(N)=N/OC(=O)c2cccc([N+](=O)[O-])c2)cc1	2%	-28%	-1%
COc1ccccc1N1CCN(CCC(=O)Nc2cccc(Cl)c2)CC1	13%	2%	/
